Measurements published in PubChem BioAssay (NCI).
The panel holds about 79,000 compounds, 15% with a hit somewhere; the sample as a whole holds those more often. Unmarked numbers belong to inactive results. Active and inactive are the calls of the source. No stated cut-off is given here; in the data, active means growth inhibition above about 70%; inactive means the rest.

Tests used:
[1] = NCI Yeast Anticancer Drug Screen. Data for the rad50 strain (AID 155);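 further: 0% = growth of vehicle-only cultures of the same strain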; conditions: S. cerevisiae rad50 strain growth inhibition, hits give high values
Method in brief: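 Genetically altered yeast (DNA repair pathway); compound treatment; growth inhibition vs vehicle ctrl.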

[2] = NCI Yeast Anticancer Drug Screen. Data for the mec2-1 strain (AID 157); conditions: S. cerevisiae mec2-1 strain, hits give high values
Method in brief: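 Using mec2-1 yeast: add compound, measure growth, express inhibition versus vehicle-treated cultures.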

[3] = NCI Yeast Anticancer Drug Screen. Data for the sgs1 mgt1 strain (AID 161);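 further: 0% = growth of cultures given vehicle only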; conditions: S. cerevisiae sgs1 mgt1 strain, hits give high values
Method in brief: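 Growth of a repair-deficient yeast mutant was monitored after compound treatment and expressed as inhibition relative to vehicle-treated cultures.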

[4] = NCI Yeast Anticancer Drug Screen. Data for the cln2 rad14 strain (AID 165);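 further: 0% = growth equal to vehicle treated cultures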; conditions: S. cerevisiae cln2 rad14 strain, hits give high values
Method in brief: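 Yeast strain cln2 rad14, bearing defects in cell cycle control and DNA repair, serves as the test system; values reflect growth inhibition compared with vehicle.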

[5] = NCI Yeast Anticancer Drug Screen. Data for the bub3 strain (AID 167); conditions: S. cerevisiae bub3 mutant strain, hits give high values
Method in brief: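 Yeast carrying a defined mutation is treated with each compound, and growth is compared with that of vehicle-exposed cells to give inhibition.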

[6] = NCI Yeast Anticancer Drug Screen. Data for the mlh1 rad18 strain (AID 175); conditions: S. cerevisiae mlh1 rad18 strain growth inhibition, hits give high values
Method in brief: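 Steps: expose repair-defective yeast to compound; measure growth; express inhibition against vehicle-treated controls.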

[7] = at 5.0 µM (retest, dose inferred, filed as 0.5)
[8] = at 50.0 µM (retest, dose inferred, filed as 5.0)

Compound | growth inhibition [1, 7] | growth inhibition [1, 8] | growth inhibition ([1]; at 50.0 µM) | growth inhibition [2, 7] | growth inhibition [2, 8] | growth inhibition ([2]; at 50.0 µM) | growth inhibition [3, 7] | growth inhibition [3, 8] | growth inhibition ([3]; at 50.0 µM) | growth inhibition [4, 7] | growth inhibition [4, 8] | growth inhibition ([4]; at 50.0 µM) | growth inhibition [5, 7] | growth inhibition [5, 8] | growth inhibition ([5]; at 50.0 µM) | growth inhibition [6, 7] | growth inhibition [6, 8] | growth inhibition ([6]; at 50.0 µM)
COC(=O)C1CCC(=O)N1C(c1ccc(OC)cc1)c1cc(OC)c(OC)c(OC)c1 (stereo not given) | 27% | 45% | -33.5% | 21% | 15% | 8.55% | 32% | 42% | 1.95% | 46% | 40% | -7.4% | 43% | 41% | -8.55% | 17% | 20% | -10.2%
S=C(Nc1ccc(Br)c(Cl)c1)SCc1ccc2c(c1)OCO2 | 49% | 97% (active) | 88% (active) | 49% | 98% (active) | 88.9% (active) | 77% (active) | 98% (active) | 88.7% (active) | 50% | 98% (active) | 86.1% (active) | 76% (active) | 98% (active) | 88.2% (active) | 44% | 97% (active) | 87.4% (active)
O=C1c2ccccc2C(=O)c2cc(N3C(=O)C=CC3=O)ccc21 | 54% | 83% (active) | 90.7% (active) | 50% | 89% (active) | 92% (active) | 96% (active) | 98% (active) | 91.5% (active) | 53% | 99% (active) | 91.7% (active) | 97% (active) | 97% (active) | 87.8% (active) | 47% | 80% (active) | 91.5% (active)
O=[N+]([O-])c1cc([N+](=O)[O-])c2ccccc2c1O | 17% | 90% (active) | 75% (active) | 8% | 90% (active) | 65.1% | 7% | 89% (active) | 88.8% (active) | -6% | 48% | 52% | 2% | 87% (active) | 61% | 9% | 92% (active) | 82.3% (active)
N#CCc1ccc2c(c1)Sc1ccccc1O2 | -159% | -54% | 90.5% (active) | -49% | -26% | 31.8% | -58% | -13% | 53% | -57% | -35% | -5.85% | -62% | -33% | 50.2% | -122% | -45% | 73.8% (active)
Cc1cc(SCC(=O)c2ccc(Br)cc2)cc(C)[o+]1 | -14% | 80% (active) | 94.5% (active) | 4% | 95% (active) | 95% (active) | 20% | 81% (active) | 91.5% (active) | -42% | 75% (active) | 90% (active) | -5% | 95% (active) | 93.1% (active) | -8% | 92% (active) | 95.1% (active)
CN(C)N=Nc1ccc(-c2ccccc2)cc1 | 24% | 95% (active) | 87.8% (active) | 42% | 92% (active) | 78.3% (active) | 6% | 60% | 81.8% (active) | 30% | 85% (active) | 74.2% (active) | 37% | 64% | 86.5% (active) | 38% | 89% (active) | 84.5% (active)
Nc1nc(N)c(C(=O)SCc2ccccc2)nc1Cl | 6% | 70% (active) | 66% | 2% | 57% | 58.9% | 3% | 52% | 97.4% (active) | 2% | 70% (active) | 4.95% | -2% | 62% | 7.45% | 5% | 94% (active) | 69.3%
N#CC(c1c(Cl)cccc1N1CCCCC1)N1CCCCC1 (stereo not given) | 31% | 75% (active) | 86.9% (active) | 34% | 78% (active) | 87.4% (active) | 41% | 85% (active) | 87.6% (active) | 30% | 61% | 80.4% (active) | 37% | 92% (active) | 91.2% (active) | 46% | 84% (active) | 87.7% (active)
CCCCCCCCCCCCCCCC1=NCCN1C | 14% | 99% (active) | 99.1% (active) | 9% | 100% (active) | 99.5% (active) | 29% | 99% (active) | 54.9% | 15% | 98% (active) | 96.5% (active) | 48% | 99% (active) | 99.3% (active) | 16% | 99% (active) | 98.9% (active)
CCNCC(O)COc1ccc2c(c1)[n+]([O-])nc(N)[n+]2[O-] (stereo not given) | 39% | 75% (active) | 61.1% | 31% | 88% (active) | 70% (active) | 42% | 60% | 62.8% | 42% | 41% | 40.9% | 47% | 84% (active) | 63% | 50% | 91% (active) | 58.8%
COc1ccc2c(Cc3cc(Cl)ccc3O)cncc2c1O | -1% | 32% | 50.1% | -8% | 60% | 31.6% | -5% | 51% | 29.7% | 3% | -4% | 40% | -2% | 31% | 96% (active) | 16% | 62% | 82.3% (active)
CCOC(=O)C(Cc1ccc(O)c(C=O)c1)NC(C)=O (stereo not given) | -13% | 7% | -19.7% | -9% | 20% | -7.45% | -22% | 2% | 0.3% | 3% | 39% | -8.75% | -1% | 3% | 0.05% | -7% | -10% | -1.55%
N/C(=N\OC(=O)Nc1ccccc1)c1ccccc1 | 7% | 51% | 42.1% | 8% | 40% | 33% | 13% | 70% (active) | 68% | 2% | 38% | 32.2% | -3% | 24% | 11.7% | 4% | 76% (active) | 58.6%
O=C1C(=O)c2ccccc2C=C1C1CCCCC1 | 13% | 64% | 85% (active) | 19% | 72% (active) | 78.2% (active) | 14% | 63% | 91% (active) | 1% | 43% | 71.5% (active) | 6% | 63% | 64% | 18% | 80% (active) | 91% (active)
CCC(c1ccc(Cl)cc1)C(C#N)c1ccccc1 (stereo not given) | 6% | 40% | 76.7% (active) | 7% | 34% | 49.2% | 3% | 53% | 69.4% | 2% | 3% | -0.6% | 1% | 3% | 40.4% | 7% | 30% | 59%
O=C(NNc1nc(-c2ccccc2)cs1)C(F)(F)F | 83% (active) | 97% (active) | 86.8% (active) | 74% (active) | 98% (active) | 89.7% (active) | 91% (active) | 99% (active) | 87.5% (active) | 50% | 91% (active) | 87% (active) | 97% (active) | 99% (active) | 85.7% (active) | 93% (active) | 94% (active) | 91.2% (active)
COc1cc(OC)c(C2CC(C)(OC)Oc3cc4c(cc32)OCO4)c(OC)c1 (stereo not given) | 4% | 10% | 4.35% | 6% | 3% | 17.1% | 2% | 12% | 3.8% | 5% | -4% | 5.45% | 0% | -1% | -2.6% | 5% | 19% | 27.9%
CCCCCCCCCCCN1C(=O)c2ccccc2S1(=O)=O | -3% | 78% (active) | -22.4% | -2% | 54% | 0.5% | 0% | 80% (active) | -11.4% | -14% | 34% | 58.8% | 0% | 79% (active) | 9.4% | 0% | 95% (active) | 32.4%
CC(=O)Oc1c(Br)cc(Br)cc1Br | 4% | -4% | 9.35% | -5% | -34% | 6.7% | 10% | 4% | 4.5% | 2% | -2% | 1.2% | 10% | 6% | 9.1% | 13% | 20% | 0.9%
